For the experiment, the target named is Sialic acid-binding Ig-like lectin 9 (Homo sapiens) (UniProt Q9Y336). Kind of experiment: Hs-Siglec9 ALPHAscreen SOP 20170721. Also noted: scale not given: direction of the effect not stated beside the values. As to conditions: 10 µM. On the technique in general: Alpha assays give light when donor and acceptor beads are brought close together.
Sialic acid-binding Ig-like lectin 9 (Homo sapiens), sequence (Q9Y336 whole entry): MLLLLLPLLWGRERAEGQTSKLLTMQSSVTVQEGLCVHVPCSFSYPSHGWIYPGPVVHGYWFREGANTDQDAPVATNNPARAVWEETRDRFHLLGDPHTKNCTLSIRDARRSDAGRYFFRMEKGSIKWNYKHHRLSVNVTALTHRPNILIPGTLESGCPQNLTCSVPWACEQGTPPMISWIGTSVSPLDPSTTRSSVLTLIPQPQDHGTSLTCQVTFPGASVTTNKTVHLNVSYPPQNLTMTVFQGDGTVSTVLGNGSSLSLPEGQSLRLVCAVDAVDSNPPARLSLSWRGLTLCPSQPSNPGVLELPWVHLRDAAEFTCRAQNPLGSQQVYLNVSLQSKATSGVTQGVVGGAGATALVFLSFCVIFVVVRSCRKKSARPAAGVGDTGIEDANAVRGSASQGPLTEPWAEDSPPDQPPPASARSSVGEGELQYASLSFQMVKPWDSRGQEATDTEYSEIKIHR
For `CC(=O)N1CCCC1c1nccc(C)n1` (centres undefined), the Percent Effect turned out to be 7.48%.

Consider `CN(Cc1nccn1CC(F)(F)F)C(=O)c1cccc(C#N)c1`, for which the Percent Effect worked out at 3.82%.

For the compound `COc1ccc(-c2noc(CNC(C)Cn3cccn3)n2)c(OC)c1` (centres undefined), the Percent Effect was -7.44%.

For `NCC(=O)N1CCCC(c2cncc(Nc3ncccn3)n2)C1` (centres undefined), the Percent Effect worked out at 18%.

In the case of `O=C(Cc1ccccc1)N1CCC2(CC(=O)N(c3ccsc3)C2)C1` (centres undefined), the Percent Effect is -6.07%.

As to `CCCSCC(=O)NS(=O)(=O)c1ccc2c(c1)OCCO2`, the Percent Effect came to 7.23%.

On to `O=C(NC1CC1)[C@H]1C[C@@H]2CCN(CCc3ccccc3)C[C@H]2O1`, for which the Percent Effect is -8.83%.

Turning to `OC1CCCN(Cc2c(-c3ccco3)[nH]c3ncccc23)C1` (centres undefined), the Percent Effect stood at 19%.

Turning to `Cn1cccc1C1CCCN1C(=O)NCCCn1cccn1` (centres undefined), the Percent Effect was -0.718%.

Turning to `O=C(NC1(c2nnn(CCO)n2)CCCC1)c1ccccc1`, the Percent Effect is 17.4%.

Take `O=C(Cc1ccccc1)N1CCC2(CC(=O)N(c3cccc(F)c3)C2)C1` (centres undefined): the Percent Effect is -3.6%.

As to `c1cncc(C2COC3(CCN(CC4CC4)CC3)C2)c1` (centres undefined), the Percent Effect is -4.23%.

Consider `Cc1nc(C2CCCN(C(=O)c3ccc(OCC4CC4)cc3)C2)no1` (centres undefined), for which the Percent Effect was 21.9%.

As for `Cc1ncsc1C(=O)NC1CCN(CCC(N)=O)CC1`, the Percent Effect worked out at 11%.

Turning to `CCn1cc(N)c(C(=O)NCc2cnn(C)c2)n1`, the Percent Effect was 0.256%.

Take `O=C(NCCNc1ccc(C(F)(F)F)cn1)c1ccc(Br)cc1F`: the Percent Effect was -16.8%.

For `CCc1ccc(C(=O)N2CCCC(c3noc(CC)n3)C2)o1` (centres undefined), the Percent Effect came out at 4.61%.

`CN(c1ccc(C(=O)NCCCN2CCOCC2)c(Cl)c1)S(C)(=O)=O`: the Percent Effect stood at 13.2%.

Turning to `CCN1CCCC1CN(CCN(C)C)S(=O)(=O)c1ccc(C#N)cc1` (centres undefined), the Percent Effect was 21.3%.

Regarding `CN(C)C(C)(C)CNC(=O)C(C)(C)c1ccccc1F`, the Percent Effect was 4.5%.

In the case of `Cc1cccc(CCC(=O)N2CCOCC2c2c(C)n[nH]c2C)c1` (centres undefined), the Percent Effect came out at 6.45%.

Take `COc1ccc(NC(=O)c2ccc[nH]2)c(N2CCN(C(C)=O)CC2)n1`: the Percent Effect was -2.38%.

With `CS(=O)(=O)NCC1CCCN(C(=O)Nc2ccccc2Cl)C1` (centres undefined), the Percent Effect was determined as 0.518%.

Consider `O=c1cc2c(nn1CN1CCOCC1)CCC2`, for which the Percent Effect was -0.0396%.

In the case of `CN(C)C(CNC(=O)c1cccc(-n2cnnn2)c1)c1ccccc1Cl` (centres undefined), the Percent Effect was -4.62%.

With `COc1cccc2c1ccn2CCNC(=O)C(C)C`, the Percent Effect worked out at 3.44%.

Regarding `CCc1ncncc1C(=O)N1CCCN(Cc2ccc(C)cc2)CC1`, the Percent Effect was -3.26%.

For the compound `CC(NC1(CNC(=O)C(C)(C)C#N)CCOCC1)c1ccccc1` (centres undefined), the Percent Effect was -3.49%.

As to `COc1ccc(CN2C[C@@H]3OCCN(CC4CCCO4)[C@@H]3C2)cc1` (some centres undefined), the Percent Effect was -5.49%.

As to `Cc1cc(C)c(CNC(=O)N2CCN(c3cnccn3)CC2)c(=O)[nH]1`, the Percent Effect came to 2.54%.

As to `Cc1nc(CN(Cc2cccs2)C2CCS(=O)(=O)C2)oc1C` (centres undefined), the Percent Effect is 1.17%.

For the compound `CCOc1ccc(S(=O)(=O)NC(=O)CCC2CCCO2)cc1` (centres undefined), the Percent Effect is -5.67%.

For `CC(C)NC(=O)N1CC[C@@H]2CN(Cc3ccccc3)S(=O)(=O)[C@@H]2CC1`, the Percent Effect was -3.29%.

Regarding `CN(Cc1ccc(F)cc1)C(=O)CN1CCCC(Cn2cncn2)C1` (centres undefined), the Percent Effect is 7.47%.

For `CNS(=O)(=O)c1ccc(C(=O)N2CCCC(n3cccn3)C2)cc1` (centres undefined), the Percent Effect is 8.86%.

In the case of `Cc1ccc(F)c(-n2nnc(C(=O)O)c2-c2ccncc2)c1`, the Percent Effect is -1.83%.

For `CN(C)c1ccc(C(=O)NCC2(O)CCOCC2)cc1`, the Percent Effect is 3.55%.

`CNS(=O)(=O)CCCN1CCCC1c1cc(C)on1` (centres undefined): the Percent Effect was -3.19%.

Consider `CCN1CC2(CC1=O)CN(Cc1cccs1)CCN(C(=O)C(C)C)C2` (centres undefined), for which the Percent Effect is -2.56%.

Values taken from ChEMBL document CHEMBL3988442, “University of Dundee, Small-Polar-MMV Screening Library” (2021).
